HP1b binding inh: blocks HP1-beta chromodomain binding to methylated histone tails. 390,000 compounds, 0.56% hits. Potency, µM (series often up to 114 µM), without a hit: at the highest dose activity change, negative = inhibition, usual class: inhibitors. AID 540317. AlphaScreen HP1-beta / biotin-H3K9me3 peptide binding; also: nearly all actives have a fitted effect of over 70% in size
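HP1-beta protein (50 nM final) preincubated 30 min at room temperature with biotinylated H3(1-18)K9me3 peptide (50 nM) in PBS pH 7.4, 0.01% Tween-20, then compound added for 30 min. AlphaScreen streptavidin donor/nickel chelate acceptor beads (10 ug/mL final), 30 min dark, luminescence read.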
BAZ2B inh: inhibitors of human BAZ2B bromodomain. AID 504333. 360,000 compounds, 4.4% hits. Potency, µM (highest dose often 114 µM), for inactives: at the highest dose activity change, negative = inhibition, usual class: inhibitors. AlphaScreen BAZ2B-H3K14Ac peptide displacement; also: % is scaled to controls: 0 for no effect and ±100 for the full control effect; nearly all actives have a fitted effect of over 60% in size
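Protein-peptide AlphaScreen: BAZ2B 50 nM, b-H3K14Ac 50 nM, 1x PBS pH 7.4 + 0.01% Tween-20. Preincubation 30 min RT; cpd 30 min RT (top 110 uM); beads 20 min RT, light-protected.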
L3MBTL1 inh: inhibitors of human L3MBTL1; AlphaScreen L3MBTL1–H3K9me1 peptide binding; Potency, µM (top dose mostly 57.1 µM), without a hit: at the top dose activity, negative = inhibition, most hits filed as inhibitors; 230,000 compounds, 0.66% hits; also: % is scaled to controls: 0 for no effect and ±100 for the full control effect; nearly all actives have a fitted effect of over 60% in size
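L3MBTL1 (50 nM) pre-complexed 30 min with biotinylated H3(1-15)K9me1 peptide (75 nM), then compounds added for 30 min at room temperature; AlphaScreen streptavidin donor/nickel chelate acceptor beads (10 ug/mL final) read after 30 min dark incubation.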
G9a inh: inhibitors of human histone lysine methyltransferase G9a. Q96KQ7. G9a H3K9 monomethylation, AlphaScreen, 2 h. Potency, µM (titrated, usually from 102 µM), for inactives: top-dose activity, negative = inhibition, actives largely listed as inhibitors. 350,000 compounds, 8.8% hits; also: % is scaled to controls: 0 for no effect and ±100 for the full control effect; nearly all actives have a fitted effect of over 75% in size
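G9a (20 nM) preincubated 15 min RT with compounds, then 500 nM biotinylated H3K9 peptide and 20 uM SAM added; 2 h RT reaction. Monomethyl-H3K9 product detected by AlphaScreen with anti-H3K9me1 antibody, streptavidin donor and anti-rabbit IgG acceptor beads.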
Sfp PPTase inh: blocks B. subtilis Sfp PPTase activity; Q9F4F7; Biochemical Sfp PPTase activity, qHTS; Potency, µM, for inactives: largest response in the series, negative = inhibition, hits mostly inhibitors; 310,000 compounds, 3.5% hits;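 also: the enzyme is Sfp with the accession as filed and its product quenches rhodamine fluorescence; 0% = enzyme reaction without inhibitor and -100% = no enzyme wells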
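After 15 min at room temperature with compound, 15 nM Sfp received 5 uM rhodamine-CoA plus 12.5 uM BHQ-2-ybbR (50 mM Hepes pH 7.6, 10 mM MgCl2). Rate came from the fluorescence difference over 30 min, ex 525/em 598 nm.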
JMJD2A Tudor inh: inhibitors of human JMJD2A Tudor domain. O75164. AlphaScreen JMJD2A-Tudor / H3K4me3 peptide binding. Potency, µM (titrated, usually from 114 µM), inactives show top-dose activity change, negative = inhibition, hits mostly inhibitors. 390,000 compounds, 4.4% hits. AID 504339; also: % is scaled to controls: 0 for no effect and ±100 for the full control effect; nearly all actives have a fitted effect of over 50% in size
Target sequence (O75164 whole entry, looked up, the tested form may be a part): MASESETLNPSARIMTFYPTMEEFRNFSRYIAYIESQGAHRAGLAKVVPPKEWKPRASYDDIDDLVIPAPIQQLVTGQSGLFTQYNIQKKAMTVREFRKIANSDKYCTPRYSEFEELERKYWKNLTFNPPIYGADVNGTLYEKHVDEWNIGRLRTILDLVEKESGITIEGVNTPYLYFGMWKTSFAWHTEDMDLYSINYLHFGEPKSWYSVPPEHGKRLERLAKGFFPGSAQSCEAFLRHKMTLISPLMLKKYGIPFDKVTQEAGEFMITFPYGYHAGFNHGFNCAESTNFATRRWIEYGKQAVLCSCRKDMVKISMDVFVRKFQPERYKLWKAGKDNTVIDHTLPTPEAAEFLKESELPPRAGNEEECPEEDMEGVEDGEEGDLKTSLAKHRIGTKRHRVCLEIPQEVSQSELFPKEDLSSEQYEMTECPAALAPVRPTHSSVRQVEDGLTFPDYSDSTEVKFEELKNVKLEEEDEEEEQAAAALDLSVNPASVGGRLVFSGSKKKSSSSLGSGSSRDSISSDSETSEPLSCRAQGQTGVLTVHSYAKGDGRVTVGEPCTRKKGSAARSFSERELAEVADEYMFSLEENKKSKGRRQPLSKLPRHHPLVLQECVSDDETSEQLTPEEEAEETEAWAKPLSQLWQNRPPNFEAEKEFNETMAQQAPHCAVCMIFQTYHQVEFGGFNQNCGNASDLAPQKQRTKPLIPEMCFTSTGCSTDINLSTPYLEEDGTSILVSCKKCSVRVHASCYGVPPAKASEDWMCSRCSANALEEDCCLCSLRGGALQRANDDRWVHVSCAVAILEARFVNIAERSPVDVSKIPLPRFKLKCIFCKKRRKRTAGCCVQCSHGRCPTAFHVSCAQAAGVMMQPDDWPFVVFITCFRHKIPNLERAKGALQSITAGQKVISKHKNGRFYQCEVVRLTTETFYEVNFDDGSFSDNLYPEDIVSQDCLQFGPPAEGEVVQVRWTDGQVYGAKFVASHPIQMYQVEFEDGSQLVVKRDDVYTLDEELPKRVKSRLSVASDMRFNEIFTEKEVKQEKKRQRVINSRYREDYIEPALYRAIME
* = called active by the depositor; [ ] = dose if it differs, or a comment. An excerpt weighted towards active compounds, which were near 12% of everything screened. Calls follow the shape of the dose curve; as a rule, active = well fitted curve in the direction sought with a large enough effect; inconclusive = small, poorly fitted or top-dose-only effect, or another doubt; inactive = no such curve, though single readings can be large; an effect the other way counts as inactive or inconclusive. Potency is read from the fitted curve at half-maximal effect.

Screening CCCCCC(=O)Nc1cc(S(=O)(=O)N2CCOCC2)ccc1N1CCCCC1 returned HP1b binding inh 25.7%, BAZ2B inh 9.2%, L3MBTL1 inh 5.3%, G9a inh 50.1µM* and JMJD2A Tudor inh 5.4%.
Nc1ccc(-c2nc3ccc(-c4nc5ccc(N)cc5[nH]4)cc3[nH]2)cc1 was read as G9a inh 22.4µM* and Sfp PPTase inh inconclusive.
`NC(=O)[C@@H]1CCCN1C(=O)[C@H](Cc1cnc[nH]1)NC(=O)[C@@H]1CCC(=O)N1` gave G9a inh 20.7%[59 µM] and Sfp PPTase inh 11.8%.
For Oc1c(N=NC(=S)Nc2ccccc2F)c2ccccc2n1Cc1ccccc1F the results were HP1b binding inh inconclusive, BAZ2B inh -31.6%, G9a inh 11.2µM*, Sfp PPTase inh 1.5% and JMJD2A Tudor inh inconclusive.
For COCCNC(=O)C1CCCN(S(=O)(=O)c2ccc3c(c2)CC(C)N3C(=O)C2CC2)C1 (stereo not given) the results were HP1b binding inh 35.3%, BAZ2B inh -4.0%, L3MBTL1 inh 6.5%, G9a inh 6.9%, Sfp PPTase inh 11.3% and JMJD2A Tudor inh -9.0%.
`CCCCN(C)CCn1c(=S)[nH]c2ccc(N3CCOCC3)cc2c1=O` gave HP1b binding inh 17.8%, BAZ2B inh 3.0%, L3MBTL1 inh 2.1%[11.4 µM], G9a inh inconclusive, Sfp PPTase inh -15.1% and JMJD2A Tudor inh 28.2µM*.
CCC(C)N(C(=O)CSc1nnc(-c2ccco2)n1C)C1CCS(=O)(=O)C1 (stereo not given) was read as HP1b binding inh 0.4%, BAZ2B inh 11.4%, L3MBTL1 inh 2.8%, G9a inh 11.7%[12.7 µM] and JMJD2A Tudor inh -17.3%.
`Cc1ccc(CSC2=Nc3ccccc3C3=NC(CC(=O)NCc4ccco4)C(=O)N23)cc1` (stereo not given) gave HP1b binding inh 9.1%, BAZ2B inh 50.1µM*, L3MBTL1 inh inconclusive, G9a inh inconclusive, Sfp PPTase inh 35.5µM* and JMJD2A Tudor inh inconclusive.
`COc1ccc(/C=N/N2CCN(c3ccc(Cl)cc3)CC2)cc1` gave HP1b binding inh 18.1%, BAZ2B inh -23.8%, L3MBTL1 inh -3.3%, G9a inh 9.3%, Sfp PPTase inh 14.3% and JMJD2A Tudor inh -17.7%.
Cc1ccc(NC(=S)Nc2cc(C(=O)O)ccc2N2CC3CC(C2)c2cccc(=O)n2C3)cc1C (stereo not given) was read as HP1b binding inh -4.0%, BAZ2B inh -18.8%, G9a inh 39.8µM*, Sfp PPTase inh 56.2µM* and JMJD2A Tudor inh -11.3%.
Screening Nc1cc2c([N+](=O)[O-])cccc2o1 returned HP1b binding inh -24.1%, BAZ2B inh 56.2µM*, L3MBTL1 inh -4.3%, G9a inh 2.9%[2.33 µM], Sfp PPTase inh 6.4% and JMJD2A Tudor inh -22.2%.
For Cn1cc(CC(=O)NCCCN2CCCC2)c2ccccc21 the results were HP1b binding inh 33.4%, BAZ2B inh -29.0%, G9a inh 56.2µM*, Sfp PPTase inh 10.7% and JMJD2A Tudor inh -33.3%.
COc1cccc(N2CCN(C(=O)c3oc4ccccc4c3NC(=O)CCc3cc(OC)no3)CC2)c1 was read as HP1b binding inh 2.6%, BAZ2B inh inconclusive, G9a inh 56.2µM*, Sfp PPTase inh -3.4% and JMJD2A Tudor inh inconclusive.
Screening CC(C)c1ccc(/C=N/N2CCCCC2)cc1 returned HP1b binding inh 22.4µM*, BAZ2B inh 31.6µM*, L3MBTL1 inh -10.6%, G9a inh 10µM*, Sfp PPTase inh 63.1µM* and JMJD2A Tudor inh inconclusive.
Screening C/C(=N\NC(=O)C1=NNC(=O)C1C)c1cccs1 (stereo not given) returned HP1b binding inh 26.9%, BAZ2B inh inconclusive, L3MBTL1 inh 16.0%, G9a inh 44.7µM*, Sfp PPTase inh -27.5% and JMJD2A Tudor inh -2.3%[11.4 µM].
`Cc1ccc(N=CC2=C(O)CC(c3ccco3)CC2=O)cc1` (stereo not given) gave HP1b binding inh 24.8%, BAZ2B inh -2.4%, L3MBTL1 inh -2.1%, Sfp PPTase inh -15.9% and JMJD2A Tudor inh -6.0%.
`CC(N=Cc1cc([N+](=O)[O-])ccc1O)c1ccccc1` (stereo not given) gave HP1b binding inh 24.6%, G9a inh -33.6%, Sfp PPTase inh 14.4% and JMJD2A Tudor inh -11.4%.
For CCCCN(Cc1ccco1)C(=O)Cn1ncc2c([nH]c3ccccc32)c1=O the results were HP1b binding inh 24.0%, BAZ2B inh -1.2%, G9a inh 10.9%[59 µM] and JMJD2A Tudor inh -13.2%.
For O=C1CC(c2ccccc2)Cc2[nH]c(=O)c(-c3nc(-c4ccc(Cl)cc4)cs3)cc21 (stereo not given) the results were HP1b binding inh 53.9%, BAZ2B inh 6.3%, G9a inh inconclusive and JMJD2A Tudor inh 10.2%.
`CN(C)C(=O)c1ccc(-c2nc(NCc3ccccc3)c3ccccc3n2)cc1` gave Sfp PPTase inh -6.2%.
O=C(Nc1ccc(S(=O)(=O)N2CCCCC2c2cccnc2)cc1)c1ccc(F)cc1 (stereo not given) was read as HP1b binding inh 53.4%[57 µM], BAZ2B inh -13.7%, G9a inh 1.3%[59 µM] and JMJD2A Tudor inh -16.1%.
`CCN(CC)S(=O)(=O)c1ccc(N2CCCCC2)c(NC(=O)/C(C#N)=C/c2ccc(OC)cc2)c1` gave HP1b binding inh 22.7%, BAZ2B inh -25.2%, L3MBTL1 inh -2.8%, G9a inh 0.3%[59 µM], Sfp PPTase inh 17.1% and JMJD2A Tudor inh -8.3%.
`Cc1ccccc1Sc1ncccc1[N+](=O)[O-]` gave HP1b binding inh -37.6% and JMJD2A Tudor inh inconclusive.
Screening O=[N+]([O-])c1cc(Cl)ccc1Nc1ccccc1 returned HP1b binding inh 17.8µM*, BAZ2B inh 5.01µM*, L3MBTL1 inh 28.2µM*, G9a inh 11.2µM*, Sfp PPTase inh 1.7% and JMJD2A Tudor inh 28.2µM*.
`Cc1ccc2nc3c(c(N)c2c1)CCN3C` gave HP1b binding inh 35.5µM*, BAZ2B inh 79.4µM*, G9a inh 8.91µM*, Sfp PPTase inh -16.2% and JMJD2A Tudor inh 25.1µM*.
CCC(=O)c1ccc(OCC(=O)Nc2nc(-c3cccnc3)cs2)cc1 was read as HP1b binding inh 6.5%, BAZ2B inh -10.2%, L3MBTL1 inh inconclusive, G9a inh 39.8µM* and JMJD2A Tudor inh inconclusive.
`CCOc1ccc(Cc2c(C)[nH]c3ccc(C(=O)O)cc3c2=S)cc1` gave HP1b binding inh 17.8%, BAZ2B inh -35.6%, L3MBTL1 inh -11.2%, G9a inh 12.6µM*, Sfp PPTase inh 56.2µM* and JMJD2A Tudor inh 25.1µM*.
